{
  "source": "ChEMBL document CHEMBL4513216",
  "about": "“Probing the Open Global Health Chemical Diversity Library for Multistage-Active Starting Points for Next-Generation Antimalarials” (ACS Infect Dis, 2020)",
  "note": "The campaign covered roughly 65,000 compounds. About 2,100 (3.2%) showed an effect of 50% or more. The median lay at about -52%. The list comes from a sample in which strong results are over-represented; it also holds similar structures and randomly drawn compounds.",
  "data": [
    {"system": "Plasmodium falciparum", "assay": "Screen against P. falciparum Asexual Blood Stage (ABS), at 5uM", "format": "functional, Dd2", "conditions": "tested at 5 uM", "units": {"INHIBITION": "%"}, "values": [
      {"smiles": "Cc1cc(C2CCC2)nc(NCCC23CCCN2CCC3)n1", "INHIBITION": 12.6},
      {"smiles": "COCCn1c(C(=O)NCc2n[nH]c(C)n2)cc2ccccc21", "INHIBITION": -74.2},
      {"smiles": "O=C([C@H]1C[C@H]2OCC[C@H]2N(Cc2ccncc2)C1)N1CCCCO1", "INHIBITION": -62.9},
      {"smiles": "COc1cccc2c(=O)n(C3CCNCC3)cnc12", "INHIBITION": -104},
      {"smiles": "c1ccc(CN2CCC3(CC2)CCN(Cc2cccnc2)C3)nc1", "INHIBITION": 21},
      {"smiles": "Cc1c(C)n(CC(O)CN2CCN(CCO)CC2)c2c(Cl)cccc12", "note": "(stereo not drawn)", "INHIBITION": 88.6},
      {"smiles": "c1cnc(N2CC3(CCN(Cc4cccnc4)C3)C2)nc1", "INHIBITION": -85.5},
      {"smiles": "Cn1ncc2c1NC(=O)CSC2c1ccc2c(c1)OCO2", "note": "(stereo not drawn)", "INHIBITION": -86},
      {"smiles": "O=C1N(c2cncnc2)CCC12CCCN(Cc1cccnc1)C2", "note": "(stereo not drawn)", "INHIBITION": -88.1},
      {"smiles": "CC(C)N1CCCC(Cc2nccnc2Cl)C1", "note": "(stereo not drawn)", "INHIBITION": -59.8},
      {"smiles": "CCc1noc(CC)c1CC(=O)N1CCN(C(C#N)C(C)C)CC1", "note": "(stereo not drawn)", "INHIBITION": -154},
      {"smiles": "O=C(N[C@@H]1CN[C@H]2CCCO[C@H]21)c1cccnc1", "INHIBITION": -128},
      {"smiles": "CC(C)CNC(=O)N1CCOC2(CCNCC2)C1", "INHIBITION": -53.6},
      {"smiles": "CN1CCCC2(CCN(C(=O)c3ccncc3)C2)C1", "note": "(stereo not drawn)", "INHIBITION": -62},
      {"smiles": "Cc1ncsc1CN1CCO[C@H]2[C@H](Oc3ccccn3)CC[C@@H]21", "INHIBITION": -24.4},
      {"smiles": "CCN1CCC2(COCc3cnc(NCC4CC4)nc32)C1", "note": "(stereo not drawn)", "INHIBITION": 1.43},
      {"smiles": "CC(C)NC(=O)C1CCC2(CCNCC2)C1", "note": "(stereo not drawn)", "INHIBITION": -81.9},
      {"smiles": "CCOCCN1CCN(CC(O)c2cc(Cl)ccc2Cl)CC1", "note": "(stereo not drawn)", "INHIBITION": 78.5},
      {"smiles": "Cc1ccc(CNC2CCN(CCc3ccncc3)CC2)cc1C", "INHIBITION": 86.9},
      {"smiles": "CCOc1ncccc1C(=O)N1CCN(C)C2(CCN(C)CC2)C1", "INHIBITION": 10.3},
      {"smiles": "Cc1cc(O)nc(C2CCCNC2)n1", "note": "(stereo not drawn)", "INHIBITION": -1.25},
      {"smiles": "O=C(C1CCC1)N1CC[C@]2(O)CCN(Cc3ncccn3)C[C@@H]2C1", "INHIBITION": -55.6},
      {"smiles": "FC(F)(F)c1nc(C2CCCNC2)no1", "note": "(stereo not drawn)", "INHIBITION": -15.6},
      {"smiles": "CC(C)n1ncc2c1NC(=O)CC21C(=O)Nc2c(Cl)ccc(Cl)c21", "note": "(stereo not drawn)", "INHIBITION": 83.5},
      {"smiles": "CN(C)CCN(C)C(=O)Cc1ccc2c(c1)OCCO2", "INHIBITION": -12.9},
      {"smiles": "Oc1cccc(CN2C[C@@H]3CC[C@H]2CN(Cc2cccnc2)C3)c1", "INHIBITION": -14.5},
      {"smiles": "Clc1ccc(C2(CNC3=NCCN3)CCCC2)cc1", "INHIBITION": 83.7},
      {"smiles": "Cn1cc(CN2C[C@H]3CCC[C@@]3(COc3ccccn3)C2)cn1", "INHIBITION": 66.1},
      {"smiles": "CCCN1C(=O)CC2(CCCNC2)C1=O", "note": "(stereo not drawn)", "INHIBITION": -90.5},
      {"smiles": "Cc1ccc(CN2C[C@@H]3CN(c4ncccn4)C[C@@H]3C2)cc1", "INHIBITION": -62.8},
      {"smiles": "CCN1CC(c2ccccc2)CC2(CCN(Cc3ncc[nH]3)CC2)C1", "note": "(stereo not drawn)", "INHIBITION": 88.1},
      {"smiles": "NC(=O)c1cnn2c1NCC(CNCC1(c3ccccc3)CCC1)C2", "note": "(stereo not drawn)", "INHIBITION": 22.7},
      {"smiles": "CC(NCc1ccc(OCC(N)=O)cc1)c1ccc2c(c1)CCCC2", "note": "(stereo not drawn)", "INHIBITION": 73.4},
      {"smiles": "CCN(CC)C[C@H]1CN2CC[C@H]1C[C@@H]2CNC(=O)c1ccco1", "INHIBITION": -97.7},
      {"smiles": "Cc1nc(CO[C@H]2CN(Cc3ccccn3)[C@@H]3CCCO[C@H]23)cs1", "INHIBITION": -44.2},
      {"smiles": "COCCNc1nc2c(c(NCCc3cccs3)n1)CCNCC2", "INHIBITION": 81.9},
      {"smiles": "Cc1nn(C)c2ncc(S(=O)(=O)N3CCCN4CCCC4C3)cc12", "note": "(stereo not drawn)", "INHIBITION": -18.1},
      {"smiles": "CCCN1CCN(C(=O)Cc2cccnc2)[C@H]2CS(=O)(=O)C[C@H]21", "INHIBITION": -103},
      {"smiles": "CCOCC(O)CN1CCN(C(=O)Cc2ccccc2C)CC1", "note": "(stereo not drawn)", "INHIBITION": -143},
      {"smiles": "CSc1nccc(N2CCC3(CCCN(CC4CC4)C3)C2)n1", "note": "(stereo not drawn)", "INHIBITION": -48.7},
      {"smiles": "O=C(C1CCC1)N1CCN(Cc2cccnc2)[C@H]2CS(=O)(=O)C[C@H]21", "INHIBITION": -17.6},
      {"smiles": "CN1CC(c2ccccc2)CC2(CCN(Cc3ncc[nH]3)CC2)C1", "note": "(stereo not drawn)", "INHIBITION": 82.5},
      {"smiles": "COc1ccc(C(=O)C2CCCN(Cc3cc(C)n[nH]3)C2)c(OC)c1", "note": "(stereo not drawn)", "INHIBITION": -4.88},
      {"smiles": "O=C(COc1cccc(F)c1)N1C[C@@H](O)[C@H](N2CCOCC2)C1", "INHIBITION": -17.5},
      {"smiles": "CC(Cn1cccn1)NCc1nc(-c2ccsc2)no1", "note": "(stereo not drawn)", "INHIBITION": -40},
      {"smiles": "Cc1csc([C@@H]2C[C@@H]3CCN(Cc4cc(C)on4)C[C@H]3O2)n1", "INHIBITION": -19.3},
      {"smiles": "CCn1c(C)nnc1CN(C)C1CCN(CCOc2ccccc2)C1", "note": "(stereo not drawn)", "INHIBITION": -23.4},
      {"smiles": "NC1(c2nc(-c3cccs3)cc(=O)[nH]2)CCCCC1", "INHIBITION": -95.6},
      {"smiles": "CN1CCCC1c1ccc(N2CCOCC2)cn1", "note": "(stereo not drawn)", "INHIBITION": -144},
      {"smiles": "c1ccc(NC[C@@H]2CCC[C@@H]3CN(c4ncccn4)C[C@@H]32)nc1", "INHIBITION": 72.9},
      {"smiles": "O=C(c1cccc(F)c1)N1C[C@H]2CN(Cc3ccccn3)C[C@H]2C1", "INHIBITION": 0.82},
      {"smiles": "c1cncc(CN2C[C@H]3CCC[C@@H](CNc4cnccn4)[C@H]3C2)c1", "INHIBITION": -3.45},
      {"smiles": "O=C(c1cccnc1)N1CCN2C[C@H](Oc3cncnc3)C[C@H]2C1", "INHIBITION": -64.5},
      {"smiles": "CCC(C)Oc1ccc(CNCCc2c[nH]cn2)cc1Cl", "note": "(stereo not drawn)", "INHIBITION": 91.9},
      {"smiles": "CCn1ccnc1CN(C)C1CCCN(CCc2ccccc2)C1", "note": "(stereo not drawn)", "INHIBITION": 77.1},
      {"smiles": "CN(C)CCNC(=O)C1Cc2nc(-c3ccccc3)sc2N1CC1CC1", "note": "(stereo not drawn)", "INHIBITION": 89.7},
      {"smiles": "Fc1cccnc1N1CCOCC2(CCCNC2)C1", "note": "(stereo not drawn)", "INHIBITION": 34.8},
      {"smiles": "Cc1c(C)n(CC(O)CN2CCC(C)CC2)c2c(Cl)cccc12", "note": "(stereo not drawn)", "INHIBITION": 83},
      {"smiles": "COCC1CC2(CCNCC2)CN1c1ncccn1", "note": "(stereo not drawn)", "INHIBITION": -33.8},
      {"smiles": "CN1CCCC1c1cccc(Cc2ccc(F)cc2)n1", "note": "(stereo not drawn)", "INHIBITION": 62.1},
      {"smiles": "COCCNC(=O)[C@@]12CCO[C@@H]1CCN(Cc1ccncc1)C2", "INHIBITION": -51.1},
      {"smiles": "Cc1cccc(CN2C(=O)C[C@H]3[C@@H]2CCN3Cc2ccco2)n1", "INHIBITION": 13.4},
      {"smiles": "CCc1ncc(CN2C[C@@H]3CC[C@H]2CN(C(=O)C2CCC2)C3)cn1", "INHIBITION": -85.5}
    ]}
  ]
}
